Test results from PubChem BioAssay (NCATS).
A number with no mark means an inactive call. Records with an inconclusive call do not appear. Activity calls are given as the source filed them. Unless noted, calls follow the shape of the dose curve; as a rule, active = well fitted curve in either direction with a large enough effect (not every such curve was filed as active); inconclusive = small, poorly fitted or top-dose-only effect, or another doubt; inactive = flat fitted curve, though single readings scatter.

How the values were obtained:
[1] = target: Lysosomal acid glucosylceramidase (Homo sapiens) (UniProt P04062); test: Glucocerebrosidase-p2 (AID 348; in the data active = potency below about 10 µM; also: potency is read from the fitted curve at half-maximal effect); conditions: purified GBA, blue fluorogenic substrate, 40 min
Lysosomal acid glucosylceramidase (Homo sapiens), sequence (P04062 whole entry, looked up): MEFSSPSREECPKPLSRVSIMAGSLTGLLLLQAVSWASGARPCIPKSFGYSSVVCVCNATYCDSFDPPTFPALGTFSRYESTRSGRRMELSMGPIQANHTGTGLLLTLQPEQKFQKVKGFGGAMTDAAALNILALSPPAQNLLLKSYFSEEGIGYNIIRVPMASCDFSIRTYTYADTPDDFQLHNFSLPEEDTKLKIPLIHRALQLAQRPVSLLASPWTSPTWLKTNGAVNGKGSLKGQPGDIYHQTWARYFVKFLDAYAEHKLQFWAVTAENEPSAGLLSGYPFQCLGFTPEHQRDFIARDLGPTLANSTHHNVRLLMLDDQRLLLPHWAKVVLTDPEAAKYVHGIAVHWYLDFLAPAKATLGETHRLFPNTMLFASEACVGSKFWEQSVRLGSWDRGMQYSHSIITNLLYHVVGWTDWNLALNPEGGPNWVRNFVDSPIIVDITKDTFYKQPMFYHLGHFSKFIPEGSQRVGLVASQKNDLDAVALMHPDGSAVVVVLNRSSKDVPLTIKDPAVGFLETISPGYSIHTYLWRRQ
Outline: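 Compounds titrated from 0.6 nM upwards against 0.2 nM enzyme in pH 5.9 citric acid/KH2PO4, taurocholate, tween-20; blue fluorogenic substrate 80 uM, 40 min room temperature, stopped and read Ex 365/Em 440 for AC50.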

[2] = AP1 Signaling Pathway (AID 357); conditions: ME-180 AP-1-bla reporter, EGF-induced, beta-lactamase ratio, 5 h; at 7.69 µM (top of the series) unless noted; also: % is scaled to controls: 0 for no effect and ±100 for the full control effect
Outline: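 AP-1-bla ME-180 cells with beta-lactamase reporter under AP-1 response element, stimulated with EC50 EGF; compounds titrated, 5 hours at 37 degrees Celsius. CCF4 read at 460/530 nm ratio; positive and negative modulators judged by AC50.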

[3] = target: Cytochrome P450 1A2 (Homo sapiens) (UniProt P05177); test: p450-cyp1a2 (AID 410; calls by dose curve; also: potency is read from the fitted curve at half-maximal effect;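 as to activity change, negative = inhibition: -100% = full effect of reference inhibitor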); conditions: recombinant CYP1A2, luciferin-ME demethylation, luminescence; series mostly up to 11.4 µM
Cytochrome P450 1A2 (Homo sapiens), sequence (P05177 whole entry, looked up): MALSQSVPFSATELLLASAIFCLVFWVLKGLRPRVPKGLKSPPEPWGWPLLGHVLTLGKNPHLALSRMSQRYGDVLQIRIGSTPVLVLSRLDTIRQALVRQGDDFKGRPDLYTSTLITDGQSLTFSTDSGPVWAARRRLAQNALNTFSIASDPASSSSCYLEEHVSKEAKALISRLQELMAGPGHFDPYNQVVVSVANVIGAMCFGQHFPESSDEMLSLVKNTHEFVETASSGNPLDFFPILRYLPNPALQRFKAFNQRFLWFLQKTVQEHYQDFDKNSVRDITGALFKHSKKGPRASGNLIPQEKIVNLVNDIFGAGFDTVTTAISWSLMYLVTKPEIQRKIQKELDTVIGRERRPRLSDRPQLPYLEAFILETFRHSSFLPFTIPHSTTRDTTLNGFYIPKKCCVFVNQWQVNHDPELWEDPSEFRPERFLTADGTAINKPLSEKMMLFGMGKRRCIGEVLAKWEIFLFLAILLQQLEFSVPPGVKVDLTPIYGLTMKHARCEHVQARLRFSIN
Outline: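 Luminescent readout of luciferin formed from Luciferin-ME by human CYP1A2; data normalized against complete inhibition by 57 uM furafylline. Enzyme 20nM, substrate 100uM at Km, 100mM KPO4 buffer, 60 min reaction at room temperature.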

[4] = target: Glucocorticoid receptor (Homo sapiens) (UniProt P04150); test: GR-GFP Redistribution (AID 450;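 active = compounds whose dose series gives a full or clear partial fitted curve of increased nuclear translocation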; also: potency is read from the fitted curve at half-maximal effect); conditions: U2OS GR-GFP nuclear translocation, laser cytometry, 2 h
Glucocorticoid receptor (Homo sapiens), sequence (P04150 whole entry, looked up, the tested form may be a part): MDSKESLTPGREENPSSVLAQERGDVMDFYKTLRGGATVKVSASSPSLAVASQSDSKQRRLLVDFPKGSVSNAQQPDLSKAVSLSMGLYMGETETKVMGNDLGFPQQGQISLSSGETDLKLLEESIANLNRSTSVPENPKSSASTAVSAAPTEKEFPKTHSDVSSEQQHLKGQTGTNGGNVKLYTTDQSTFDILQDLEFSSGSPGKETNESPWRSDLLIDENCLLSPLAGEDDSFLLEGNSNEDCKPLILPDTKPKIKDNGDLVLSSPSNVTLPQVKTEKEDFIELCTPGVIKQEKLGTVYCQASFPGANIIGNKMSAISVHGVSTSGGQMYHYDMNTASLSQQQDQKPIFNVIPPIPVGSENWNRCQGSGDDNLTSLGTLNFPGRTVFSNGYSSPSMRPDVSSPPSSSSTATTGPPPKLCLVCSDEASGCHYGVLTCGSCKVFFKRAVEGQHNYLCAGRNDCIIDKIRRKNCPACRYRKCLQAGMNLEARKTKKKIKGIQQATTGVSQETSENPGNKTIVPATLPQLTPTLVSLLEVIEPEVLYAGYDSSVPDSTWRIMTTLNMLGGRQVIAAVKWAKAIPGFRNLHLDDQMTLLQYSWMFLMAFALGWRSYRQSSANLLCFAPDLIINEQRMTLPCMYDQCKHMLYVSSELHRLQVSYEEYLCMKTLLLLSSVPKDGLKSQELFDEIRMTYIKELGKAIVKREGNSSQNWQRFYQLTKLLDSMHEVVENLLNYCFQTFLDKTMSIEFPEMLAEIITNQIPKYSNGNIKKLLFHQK

[5] = target: Glucocorticoid receptor (Homo sapiens) (UniProt P04150); test: GR-EFC Redistribution (AID 451; calls by dose curve; also: potency is read from the fitted curve at half-maximal effect); conditions: CHO-K1 GR-EFC translocation, beta-gal luminescence, 2 h
Outline: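 CHO-K1 cells expressing nuclear EA and GR-ED fragments of b-gal; compounds titrated up to 46 uM final, 2 h at 37 C. GR nuclear translocation read as complemented b-gal luminescence after 1 h RT detection.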

[6] = target: Mitogen-activated protein kinase 10 (Mus musculus) (UniProt Q61831); test: JNK3 AlphaScreen Assay (AID 530); conditions: JNK3 lysate, c-Jun phosphorylation; series mostly up to 57.1 µM;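 also: kinase came from lysate of stimulated human HepG2 cells; signal reports phosphorylation of biotinylated GST-cJun 1-79 at Ser73 with 10 µM ATP; % is scaled to controls: 0 for no effect and ±100 for the full control effect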
Outline: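 Pre-activated (IL-1β/TNFα) JNK3 in HepG2 lysates phosphorylates biotin-GST-cJun(1-79), 10 uM ATP; anti-phospho-cJun(Ser73) AlphaScreen read at room temperature, pH 7.6 Tris buffer. Compounds pre-incubated 15 min as titrations.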

[7] = target: 3',5'-cyclic-AMP phosphodiesterase 4B (Homo sapiens) (UniProt Q07343); test: qHTS Assay for Inhibitors of PDE-IV (AID 607; active = well fitted activation curve with a large enough effect in the main read-out, with a control signal flat, not every such curve was filed as active; also: % of control where 0% means no effect); conditions: HEK293 ACTOne CNG channel cells, membrane potential fluorescence; series mostly up to 22.9 µM
3',5'-cyclic-AMP phosphodiesterase 4B (Homo sapiens), sequence (Q07343 whole entry, looked up): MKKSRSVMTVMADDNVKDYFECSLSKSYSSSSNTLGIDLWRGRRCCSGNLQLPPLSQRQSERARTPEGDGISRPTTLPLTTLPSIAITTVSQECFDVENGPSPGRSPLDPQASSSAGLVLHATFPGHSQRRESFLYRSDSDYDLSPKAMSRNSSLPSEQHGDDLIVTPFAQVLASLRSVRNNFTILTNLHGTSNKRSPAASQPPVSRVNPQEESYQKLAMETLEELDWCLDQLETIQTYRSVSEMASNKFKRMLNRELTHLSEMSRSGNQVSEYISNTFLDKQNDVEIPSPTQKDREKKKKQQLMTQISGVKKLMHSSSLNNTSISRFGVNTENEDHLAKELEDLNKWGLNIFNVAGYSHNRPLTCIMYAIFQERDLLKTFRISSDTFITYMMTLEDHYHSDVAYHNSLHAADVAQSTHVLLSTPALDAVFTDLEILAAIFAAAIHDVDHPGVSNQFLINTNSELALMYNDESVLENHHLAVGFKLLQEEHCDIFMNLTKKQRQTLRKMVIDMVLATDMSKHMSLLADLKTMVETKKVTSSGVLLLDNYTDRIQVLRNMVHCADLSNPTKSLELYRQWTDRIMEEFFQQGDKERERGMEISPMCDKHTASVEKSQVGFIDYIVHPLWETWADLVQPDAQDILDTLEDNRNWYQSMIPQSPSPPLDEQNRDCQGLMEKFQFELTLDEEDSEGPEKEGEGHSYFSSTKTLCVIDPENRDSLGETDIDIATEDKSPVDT
Outline: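 Live HEK293 cells with a modified cyclic nucleotide-gated (CNG) channel report intracellular cAMP via membrane-potential dye fluorescence (ex 535/em 590 nm). Endogenous PDE-IV was targeted. Compounds were tested at up to 22.9 uM final; RO 20-1724 100 uM served as control.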

[8] = NFAT Signaling Pathway (AID 444); conditions: Jurkat NFAT-bla M1, carbachol, beta-lactamase ratio, 5 h; at 7.69 µM (top of the series) unless noted;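 also: carbachol stimulus at about its EC50 of 1 µM final; % is scaled to controls: 0 for no effect and ±100 for the full control effect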
Outline: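 Jurkat cells with NFAT-driven β-lactamase reporter and co-expressed M1 receptor, stimulated with carbachol (final 1 uM, ~EC50), compound titration, 5 h at 37 °C. CCF4 loaded 1 h at RT; 460/530 nm ratio gave %activity and AC50.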

[9] = Stat Signaling Pathway (AID 446); conditions: ME-180 SIE beta-lactamase reporter, IL-6 stimulated, 5 h; at 7.69 µM (top of the series) unless noted;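 also: ME-180 cervical cancer cells given 40 pM IL-6 alongside compound; SIE-controlled beta-lactamase reporter measured as 460/530 nm FRET emission ratio; % is scaled to controls: 0 for no effect and ±100 for the full control effect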
Outline: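 IL-6/STAT signaling read in ME-180 cells via an SIE beta-lactamase reporter. Stimulus was 40 pM IL-6 (its AC50) for 5 hrs, so both activation and inhibition register.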

[10] = target: Cytochrome P450 2D6 (Homo sapiens) (UniProt P10635); test: qHTS Assay for Inhibitors and Substrates of Cytochrome P450 2D6 (AID 891; active = well fitted curve in the direction sought with a large enough effect; an effect the other way counts as inactive or inconclusive; also: potency is read from the fitted curve at half-maximal effect; nearly all actives have a fitted effect of over 60% in size); conditions: recombinant CYP2D6, luciferin-ME EGE luminescence; series mostly up to 11.4 µM
Cytochrome P450 2D6 (Homo sapiens), sequence (P10635 whole entry, looked up): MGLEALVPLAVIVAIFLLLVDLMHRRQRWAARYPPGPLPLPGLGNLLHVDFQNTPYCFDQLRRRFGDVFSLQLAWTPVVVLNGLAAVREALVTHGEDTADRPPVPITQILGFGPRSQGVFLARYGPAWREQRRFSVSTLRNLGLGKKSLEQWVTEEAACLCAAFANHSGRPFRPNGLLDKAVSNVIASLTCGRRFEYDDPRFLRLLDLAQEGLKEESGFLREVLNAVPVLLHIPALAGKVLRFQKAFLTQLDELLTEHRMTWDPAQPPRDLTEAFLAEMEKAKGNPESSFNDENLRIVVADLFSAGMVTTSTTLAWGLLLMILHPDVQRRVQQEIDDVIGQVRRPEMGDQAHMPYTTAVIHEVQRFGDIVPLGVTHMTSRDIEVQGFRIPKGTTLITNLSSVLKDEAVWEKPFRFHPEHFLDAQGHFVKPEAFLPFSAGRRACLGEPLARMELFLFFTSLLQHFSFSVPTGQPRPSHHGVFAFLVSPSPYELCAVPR
Outline: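 Human CYP2D6 (5 nM) with 30 uM Luciferin-ME EGE (at Km) in 100 mM KPO4, compound preincubated 10 min, then NADPH regeneration system for 60 min at room temperature. Luciferin read by luminescence; normalized to 1.43 uM quinidine.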

[11] = target: Cytochrome P450 2C19 (Homo sapiens) (UniProt P33261); test: qHTS Assay for Inhibitors and Substrates of Cytochrome P450 2C19 (AID 899; active = well fitted curve in the direction sought with a large enough effect; an effect the other way counts as inactive or inconclusive; also: nearly all actives have a fitted effect of over 60% in size; also: potency is read from the fitted curve at half-maximal effect); conditions: recombinant CYP2C19, luciferin-H EGE luminescence; series mostly up to 11.4 µM
Cytochrome P450 2C19 (Homo sapiens), sequence (P33261 whole entry, looked up): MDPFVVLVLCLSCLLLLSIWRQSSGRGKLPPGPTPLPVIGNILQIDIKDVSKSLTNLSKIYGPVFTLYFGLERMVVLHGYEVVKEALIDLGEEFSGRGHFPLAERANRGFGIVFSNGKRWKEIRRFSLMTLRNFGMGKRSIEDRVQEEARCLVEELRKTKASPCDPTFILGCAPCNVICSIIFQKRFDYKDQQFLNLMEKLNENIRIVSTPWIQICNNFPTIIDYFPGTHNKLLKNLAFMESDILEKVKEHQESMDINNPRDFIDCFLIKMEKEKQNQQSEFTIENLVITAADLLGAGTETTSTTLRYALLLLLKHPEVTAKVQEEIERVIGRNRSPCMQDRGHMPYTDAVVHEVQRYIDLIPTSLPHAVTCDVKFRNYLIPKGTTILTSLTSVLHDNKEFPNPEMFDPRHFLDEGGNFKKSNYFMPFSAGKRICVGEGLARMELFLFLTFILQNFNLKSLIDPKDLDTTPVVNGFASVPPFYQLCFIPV
Outline: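 Signal comes from luciferase acting on luciferin released by CYP2C19-mediated hydroxylation of Luciferin-H EGE, 10uM (KM). Assay mix: 5nM enzyme, 50mM KPO4; 60 min at 37C with NADPH regeneration. Data normalized against 57uM ketoconazole.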

[12] = target: Cytochrome P450 3A4 (Homo sapiens) (UniProt P08684); test: qHTS Assay for Inhibitors and Substrates of Cytochrome P450 3A4 (AID 884; active = well fitted curve in the direction sought with a large enough effect; an effect the other way counts as inactive or inconclusive; also: % is scaled to controls: 0 for no effect and ±100 for the full control effect; nearly all actives have a fitted effect of over 50% in size); conditions: recombinant CYP3A4, Luciferin-PPXE luminescence; series mostly up to 57.1 µM
Cytochrome P450 3A4 (Homo sapiens), sequence (P08684 whole entry, looked up): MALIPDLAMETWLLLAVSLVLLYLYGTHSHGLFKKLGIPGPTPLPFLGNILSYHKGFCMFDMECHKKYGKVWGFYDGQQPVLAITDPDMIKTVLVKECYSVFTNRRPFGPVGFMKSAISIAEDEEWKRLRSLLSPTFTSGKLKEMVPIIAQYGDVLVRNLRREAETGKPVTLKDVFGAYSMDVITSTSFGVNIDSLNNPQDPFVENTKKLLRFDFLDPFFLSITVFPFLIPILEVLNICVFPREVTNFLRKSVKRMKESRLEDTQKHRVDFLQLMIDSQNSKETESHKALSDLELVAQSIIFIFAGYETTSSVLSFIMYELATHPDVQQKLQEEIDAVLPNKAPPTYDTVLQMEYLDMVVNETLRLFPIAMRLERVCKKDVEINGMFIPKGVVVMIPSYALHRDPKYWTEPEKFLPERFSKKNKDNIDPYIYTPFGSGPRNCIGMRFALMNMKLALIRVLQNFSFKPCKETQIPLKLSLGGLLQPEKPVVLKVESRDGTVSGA
Outline: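 20 nM human CYP3A4 with 25 uM Luciferin-PPXE (at KM) in 200 mM KPO4, preincubated 10 min with compound; NADPH regeneration started a 60 min RT reaction. Luciferin detected by luminescence, normalized to 57 uM ketoconazole as full inhibition.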

[13] = target: Cytochrome P450 3A4 (Homo sapiens) (UniProt P08684); test: qHTS Assay for Activators of Cytochrome P450 3A4 (AID 885; active = well fitted curve in the direction sought with a large enough effect; an effect the other way counts as inactive or inconclusive; also: nearly all actives have a fitted effect of over 65% in size; also: potency is read from the fitted curve at half-maximal effect); conditions: recombinant CYP3A4, Luciferin-PPXE luminescence, 60 min; series mostly up to 57.1 µM
Outline: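 Quantitative HTS format: compounds preincubated with 20nM human CYP3A4 and Luciferin-PPXE substrate at KM, reaction started by NADPH regeneration, stopped after 60 min, luciferase luminescence read 20 min later.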

[14] = qHTS Assay for Identification of Small Molecule Agonists for Hypoxia Response Element Signaling Pathway (AID 914; active = well fitted activation curve with a large enough effect in the signal ratio, with a control signal flat, not every such curve was filed as active; the % refers to the signal ratio; also: % of control where 0% means no effect); conditions: ME-180 (cervical carcinoma) HRE-bla reporter, beta-lactamase ratio, CoCl2, 17 h; stronger effect = higher value
Outline: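 Compounds in a titration series were added to ME-180 reporter cells alongside an EC50 level of CoCl2. After 17 hours, beta-lactamase activity was read as the 460nm/530nm emission ratio of CCF4, giving AC50 values.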

| Structure (SMILES) | Potency [1] [µM] | activity change, negative = inhibition [2] [%] | Potency [3] | Potency [4] [µM] | Potency [5] [µM] | activity change, negative = inhibition [6] | outcome [7] | activity change, negative = inhibition [8] [%] | activity, negative = inhibition [9] [%] | Potency [10] | Potency [11] | activity change, negative = inhibition [12] | Potency [13] | activation [14] [%] | activity change, positive = activation [13] |
| --- | --- | --- | --- | --- | --- | --- | --- | --- | --- | --- | --- | --- | --- | --- | --- |
| CN1CCN(c2ccc([N+](=O)[O-])c3[nH]o[n+](=O)c23)CC1 | > 11.4 | -7.81 | 0.398 µM (active) | > 46 | > 9.22 | -3.28% [at 11.4 µM] | inactive | – | – | – | – | – | – | – | – |
| C[N+]1(C)C2CC[C@H]1CC(OC(=O)[C@@H](CO)c1ccccc1)C2 (some centres not stated) | > 11.4 | 4 | inactive | > 46 | > 9.22 | – | inactive | – | – | – | – | – | – | – | – |
| CC(C)[C@@H](Br)C(=O)NCC(=O)O | > 11.4 | 5.1 | – | > 46 | > 9.22 | 4.52% [at 11.4 µM] | inactive | 0.167 | 11.3 | – | – | – | – | – | – |
| O=C(CCN1CC2CCC(CC2)C1)c1cccs1 | > 11.4 | 17.2 | 5.01 µM (active) | > 46 | > 9.22 | 0.402% [at 11.4 µM] | inactive | – | 1.61 | 2 µM (active) | – | – | – | – | – |
| O=S(=O)(Nc1nccs1)c1ccc([As](=O)(O)O)cc1 | > 11.4 | 4.77 | – | > 46 | > 9.22 | 2.72% [at 11.4 µM] | inactive | 8.49 | 10.3 | – | – | – | – | – | – |
| O.O.[NH-]C1(C(=O)O)CCCC1.[NH-]C1(C(=O)O)CCCC1.[Ni+2] | > 11.4 | 8.54 | – | > 46 | > 9.22 | -2.59% [at 11.4 µM] | inactive | -0.81 | -5.65 | – | – | – | – | – | – |
| CCOC(=O)c1ccc2[nH]c(-c3ccc(S(=O)(=O)F)cc3)cc(=O)c2c1 | > 11.4 | -7.65 | – | > 46 | > 9.22 | 3.3% [at 11.4 µM] | inactive | 25.8 | -0.749 | – | – | – | – | – | – |
| Nc1c(C(=O)Nc2ccc([As](=O)(O)O)cc2)cnc2nnnn12 | > 11.4 | 2.63 | – | > 46 | > 9.22 | 0.733% [at 11.4 µM] | inactive | 25.5 | -0.343 | – | – | – | – | – | – |
| O=C(O)c1cccc([As]=[As]c2cccc(C(=O)O)c2)c1 (configuration not stated) | > 11.4 | -0.316 | – | > 46 | > 9.22 | -0.547% [at 11.4 µM] | inactive | -6.47 | 2.08 | – | – | – | – | – | – |
| CCCOC(=O)[C@@H]1[C@@H](C(=O)O)[C@H]2CC[C@@H]1O2 | > 11.4 | 5.41 | – | > 46 | > 9.22 | 6.67% [at 11.4 µM] | inactive | -0.63 | 8.61 | – | – | – | – | – | – |
| Cc1ccc(S(=O)ON2CCC(C(=O)O)(c3ccccc3)CC2)cc1 (configuration not stated) | > 11.4 | -1.29 | – | > 46 | > 9.22 | 5.44% [at 11.4 µM] | inactive | 5.73 | 8.69 | – | inactive | – | – | – | – |
| CC(=O)O[C@H]1CC[C@@]2(C)[C@@H](CC[C@H]3[C@H]2CC(=O)[C@]2(C)[C@@H]3C[C@@H](N3CC3)[C@H]2C(C)=O)C1 | > 11.4 | 4.13 | – | > 46 | > 9.22 | -0.773% [at 11.4 µM] | inactive | 13.1 | 5.02 | – | inactive | 71.6% [at 11.4 µM] | 3.98 µM (active) | 5.69 | – |
| CN[C@H](Cc1ccccc1)c1cccc(OC)c1O | > 11.4 | 4.57 | – | > 46 | – | 1.41% [at 11.4 µM] | inactive | 10.1 | -6.4 | 0.0398 µM (active) | 2 µM (active) | – | – | – | – |
| CC[C@@](O)(C(=O)O)c1cc2n(c(=O)c1CO)Cc1cc3ccccc3nc1-2 | > 11.4 | 0.967 | – | > 46 | > 9.22 | 3.55% [at 11.4 µM] | inactive | -9.59 | -0.155 | – | – | – | – | – | -36.6% [at 11.4 µM] |
